Assay results taken from PubChem BioAssay AID652039 (The Scripps Research Institute Molecular Screening Center, 2013).
Where “and” joins values, the source holds several entries; their conditions need not be identical. Equal entries are not always repeated. About 3,300 (0.89%) of roughly 370,000 compounds were called active. The sample holds actives, similar compounds and a random draw of the others, so the mix is not that of the screen.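 How the source made its calls: active means activation above the mean of all tested compounds plus 3 SD, computed per campaign excluding outliers beyond control limits (cut at about 13% in these data); inactive means the rest.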

Each molecule was assayed against Kallikrein-7 (Homo sapiens) (UniProt P49862) (assay: proKLK7 zymogen activators, primary screen, biochemical, fluorescence intensity (AID 652039)). Conditions: purified proKLK7, EDANS-DABCYL substrate fluorescence; at 7 µM; stronger effect = higher value; 100% is mature enzyme control, 0% vehicle.
Chain of Kallikrein-7 (Homo sapiens) (P49862 whole entry, looked up): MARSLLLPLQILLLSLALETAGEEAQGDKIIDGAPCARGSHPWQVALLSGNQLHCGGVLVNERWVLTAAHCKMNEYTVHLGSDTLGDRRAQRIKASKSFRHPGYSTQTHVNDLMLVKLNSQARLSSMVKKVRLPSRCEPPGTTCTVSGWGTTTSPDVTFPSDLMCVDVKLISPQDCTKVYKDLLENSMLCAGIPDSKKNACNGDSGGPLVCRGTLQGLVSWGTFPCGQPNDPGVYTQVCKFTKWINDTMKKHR

activation, inactive:
COC(=O)C1=CN(C)C=C(C(=O)OC)C1c1ccc(Cl)cc1Cl 0.08%
CN1C(C(=O)NCc2ccco2)CC2Cn3c(nc4ccccc43)C21 (stereo unspecified) 0.06%
FC(F)(F)c1cccc(Cn2ccc3ccc(-c4ccc5ccn(Cc6ccccc6)c5c4)cc32)c1 -1.25%
C=CCN1C(=O)[C@@H](CC(=O)N2CCN(C(=O)OCC)CC2)[C@]2(C(=O)OCC)CCCCC/C=C/12 0.05%
COc1ccc2c3c(c(=O)oc2c1OCC(=O)C(C)(C)C)CCCC3 2.75%
O=C(COc1ccc2c3c(c(=O)oc2c1)CCCC3)NCC(O)c1ccccc1 (stereo unspecified) -0.24%
O=C(COc1cc(Cl)c(Cl)cc1Cl)NC(=O)NC1CCCC1 -0.16%
COc1cc2c(cc1O)C(SC)=NC(C)(C)C2 -0.65%
CCCCNC(=O)C[C@H]1C[C@@]2(C(=O)OC)C(=C[C@H](COCc3ccccc3)O[C@@H]2C)N(Cc2ccc(Cl)cc2Cl)C1=O -0.06%
COC(=O)C1CN(CCc2ccccc2)CCS(=O)(=O)N1Cc1cccc(Cl)c1 (stereo unspecified) -0.14%
CCCc1nnc(NC(=O)CCC(=O)N2CCN(S(=O)(=O)c3ccc(OC)cc3)CC2)s1 -0.03%
CN(C)C(=O)c1cc(Br)ccc1Cl -0.57%
COc1ccc(C)cc1N(C)C(=O)c1coc(=O)c2ccccc12 0.1%
C=CCN(C)CC#Cc1ccccc1 -0.36%
CCCCCN1CCCCC(NC(=O)C(C)CCC)C1=O (stereo unspecified) 0.5%
O=C(CNS(=O)(=O)c1ccccc1F)N1CCN(c2ccccn2)CC1 -0.03%
CCOc1ccccc1-c1cc(C(=O)N/N=C(\C)c2cccnc2)c2ccccc2n1 -4.03%
O=C(NNC(=O)c1cc(-c2ccccc2Cl)nc2ccccc12)c1csc(N2CCOCC2)n1 -0.59%
O=C(NCCCN1CCOCC1)c1cnn2c(-c3ccccc3)cc(-c3ccccc3)nc12 -3.01%
CN(C)CCNC(=O)c1ccc(Cl)c2cc3ccccc3nc12 6.31%
Cc1cc(OCC(=O)NCC(O)c2ccccc2)c2c(C)c(C)c(=O)oc2c1 (stereo unspecified) 0.58%
Cc1ccc2cc(C#N)c(NCCNC(=S)NCCCN3CCOCC3)nc2c1 1.07%
Cc1ccc(OCC(=O)Nc2ccc3oc(=O)ccc3c2)cc1C 0.37%
c1cc(-c2ccc3[nH]ccc3c2)n2ccnc2c1 3.83%
O=S1(=O)c2c(cccc2N2CCSCC2)Oc2ccccc2CN1Cc1cn(Cc2ccc(F)cc2)nn1 -2.26%
CN(CC(=O)NCCc1ccccn1)S(=O)(=O)c1ccc(Cl)cc1 0.31%
Clc1ccc(-n2c(COc3ccccc3)nnc2SCc2nc3ccccc3[nH]2)cc1 0.33%
O=S1(=O)c2c(NCc3ccco3)cccc2Oc2ccccc2CN1Cc1cn(Cc2cccc(C(F)(F)F)c2)nn1 -9.73%
COc1ccc(-n2c(SCC(=O)OC(C)C)nnc2-c2ccccn2)cc1 -0.5%
CC(C)[C@H](NC(=O)Nc1ccc(S(N)(=O)=O)cc1)C(=O)O -0.23%
Cc1ccc(NS(=O)(=O)c2ccc3c(c2)NC(=O)CO3)cc1 -0.54%
CCC(c1nnnn1Cc1ccco1)N(Cc1cc2cc(OC)ccc2[nH]c1=O)C1CCCCC1 (stereo unspecified) 1.29%
O=C(NC1CCC1)c1ccc(C#Cc2cccc(F)c2)c[n+]1[O-] -0.32%
COC(=O)C1=C(C(=O)c2ccc(C)cc2)C(c2ccccc2)n2nnnc2N1 (stereo unspecified) -0.19%
Cc1ccccc1NC(=O)COC(=O)c1ccc(Sc2ncn[nH]2)c([N+](=O)[O-])c1 0.34%
O=C1NC(c2ccncc2)Nc2sc3c(c21)CCCC3 (stereo unspecified) 1.14%
COC(=O)C1(C)NC(c2ccccc2OC)C2C(=O)N(c3ccccc3)C(=O)C21 (stereo unspecified) 0.39%
Cc1cc(NS(=O)(=O)c2ccc(NC(=O)CSc3nnc(-c4ccc(C(C)(C)C)cc4)n3Cc3ccco3)cc2)nc(C)n1 0.49%
C[C@H](C(=O)N(C)c1ccccc1)[C@@H](O)c1ccc2ccccc2c1 -0.85%
O=C(NCc1cccs1)C1CCCN(S(=O)(=O)c2ccc([N+](=O)[O-])cc2)C1 (stereo unspecified) -0.47%
C=CCn1c(SCC(N)=O)nnc1-c1ccccc1OC -0.28%
CCOC(=O)c1c(NC(=O)NC(C)(C)C)sc2c1CCN(C)C2 0.12%
O=C(CSc1nnc(-c2ccccc2)n1Cc1ccco1)Nc1ccccc1-c1ccccc1 0.13%
Cc1ccc(-n2c(SCC(=O)Nc3cccc4ccccc34)nnc2-c2ccccn2)cc1 -0.1%
O=C(OC12CCCN(C1)/C(=C/c1ccccc1)C2)c1ccco1 (stereo unspecified) 0.07%
O=C(CN1CCC(NC(=O)NCc2ccccc2)CC1)Nc1ccc2c(c1)OCCO2 0.32%
COc1cccc2oc(CCc3ccccc3)cc(=O)c12 2.15%
COc1ccc(-n2c(SCC(=O)Nc3ccc(C)c(Cl)c3)nc3ccccc3c2=O)cc1 -0.5%
CC1CCN(c2oc(-c3ccccc3F)nc2C#N)CC1 -0.12%
C[C@@H]1COc2cccc(N3CCCC3)c2S(=O)(=O)N1C 0.38%
CCOc1ccc(N2C(=O)CC(N(CCc3ccc(OC)c(OC)c3)C(=S)Nc3ccccc3)C2=O)cc1 (stereo unspecified) 0.29% and 0.35%
CCCCOCCCNC(=O)C[C@H]1C[C@@]2(C(=O)OC)C(=C[C@H](C(C)(C)C)O[C@@H]2C)N(CCc2ccc(OC)c(OC)c2)C1=O -0.83%
CCc1c(C)nc2c(OC)cccc2c1Cl 0.96%
CCn1c(SCC(C)=O)nc2sc3c(c2c1=O)CCCC3 0.36%
O=C(CCl)NC1CCCCN(Cc2cccc(C(F)(F)F)c2)C1=O (stereo unspecified) -0.51%
COc1ccc(-c2cc3n(n2)CCc2nc4ccccc4n2-3)cc1 0.02%
O=C1CC[C@@H](COc2ccc3[nH]cc(-c4ccccc4)c3c2-c2ccccc2)N1 -1.38%
COc1cc2c(cc1OC)C(Nc1ccc(S(N)(=O)=O)cc1)=NC(C)(C)C2 0.68%
COC(=O)c1cc(S(=O)(=O)N2CCN(C(=O)C3CCCO3)CC2)cn1C (stereo unspecified) -0.37%
N#Cc1ccc(OC[C@@H](O)CN2CCC(C(O)(c3ccccc3)c3ccccc3)CC2)c(F)c1 0.5%
OCCNc1nc2ccccc2n1-c1ncnc2sc3c(c12)CCC3 -0.67%
Cc1nc(SCC(=O)NC2CCCCC2C)c(C#N)c(C)c1C (stereo unspecified) -0.08%
COc1ccc(Cn2cc(CN3[C@@H](CC(C)C)COc4cc(Br)ccc4S3(=O)=O)nn2)cc1 0.02%
Nn1c(SCC(=O)Nc2ccc(S(N)(=O)=O)cc2)nnc1-c1n[nH]c2c1CCC2 -0.51%
COc1ccccc1C(=O)Nc1cccc(C(=O)N2CCOCC2)c1 0.2%
Cc1ccc(NC(=O)c2cc(C)nn2-c2ccccc2)c(C)c1 0.15%
CCCCN1CCN(C(=O)c2ccc3c(c2)NC(=O)C(C)(C)O3)CC1 0.18%
CCCCN(CC)CCNC(=O)CCNC(=O)Cn1ccc2ccccc2c1=O -0.2%
Cc1cc(-c2nnc(SCC(=O)Nc3ccc(S(N)(=O)=O)cc3)n2N)n[nH]1 -0.95%
CCn1c(=N)c(S(=O)(=O)c2ccc(F)cc2)cc2c(=O)n3ccccc3nc21 3.21%
Cc1ccc(C(=O)N(Cc2ccccn2)CC2CCCO2)cc1 (stereo unspecified) -0.88%

activation, active:
CCCCc1cc(=O)oc2cc(C)cc(OCc3nn[nH]n3)c12 12.8%
COc1ccc(CNC(=O)COC(=O)C2=Cc3ccccc3OC2)cc1 31.2%
CN(C)C(=O)c1coc2nc3ccccc3nc12 39.4%
O=C(NCCN1CCOCC1)c1cc(-c2cccs2)nc2ccccc12 18.3%
CCCCN(C)CCCNC(=O)c1cc(-c2cccs2)nc2ccccc12 47.9%
Oc1ccc2ccc3cccc[n+]3c2c1 16.2%
Cc1nc2ccc(N)nc2nc1C 55.8%
Cc1cc2cc3n(c2nn1)N=C(Cl)CC3 24.3%
COc1cccc(OCc2cc(/C=N/NC(=O)c3nc(Cl)c(Cl)c(N)c3Cl)ccc2OC)c1 48.2%
COc1ccc2oc(=O)c(C(=O)N3CCCC3)cc2c1 21.5%
Cc1cccc(C)c1NC(=O)C(c1ccccc1)N1CC(=O)Nc2ccccc21 (stereo unspecified) 16.4%
Cn1cccc1/C=N/NC(=O)CNc1cccc2ccccc12 22.8%
Cc1cc2c(nc1C)CCCN2C 38.3%
CC(C)(C)C(=O)Nc1ccc(-c2cn3cccnc3n2)cc1 65.9%
COc1ccc2nc(Nc3nc4cc5c(cc4s3)OCCO5)sc2c1 17.3%
